Inconclusive results are not listed. Active and inactive are the calls of the source. The call rests on the fitted dose curve; in most records, active means well fitted curve in the direction sought with a large enough effect; inconclusive means small, poorly fitted or top-dose-only effect, or another doubt; inactive means no such curve, though single readings can be large; an effect the other way counts as inactive or inconclusive.
Key:
[1] = Cellular Toxicity (caspase-3) Mesangial (AID 660); details: mesangial cells, normalized: DMSO 0%, 100 µM tamoxifen 100%; at 91.7 µM (top of the series);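 further: combined caspase 3 and 7 activity read by Caspase-Glo luminescence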
How it was run: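 Human renal glomerular mesangial cells, 1000/well, 5 h at 37 C before 16 h compound treatment. Caspase-Glo 3/7 luminescence after 20 min; normalized to DMSO and 100 uM tamoxifen, AC50 from Hill fit.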

[2] = Cellular Toxicity (caspase-3) SK-N-SH (AID 661);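 further: 0% = DMSO basal and 100% = 10 µM staurosporine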
How it was run: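 Human SK-N-SH neuroblastoma cells, 1500/well, were exposed to compounds for 16 hours at 37 °C. Caspase-Glo 3/7 luminescence was normalized to DMSO (basal) and 10 uM staurosporine (100%), and AC50 came from a Hill fit.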

[3] = Cellular Toxicity (caspase-3) H-4-II-E (AID 663); details: H-4-II-E rat hepatoma, scaled: DMSO 0%, 100 µM tamoxifen 100%; at 92.2 µM (top of the series);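 further: cells exposed to compound for 16 hr before readout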
How it was run: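 Rat hepatoma H-4-II-E cells (1500/well) plated 5 hr, then exposed to compound titrations for 16 hr at 37 °C. Caspase-Glo 3/7 luminescence read after 20 min at RT; data normalized to DMSO and 100 uM tamoxifen, AC50 from Hill fits.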

[4] = Cellular Toxicity (caspase-3) Hek293 (AID 664); details: HEK293 caspase-3 activation, DMSO = 0%, 100 µM tamoxifen = 100%; at 92.2 µM (top of the series);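 further: cells exposed to compound for 16 h at 37 °C before readout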
How it was run: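 HEK293 cells in complete medium treated 16 h at 37 °C, then Caspase-Glo 3/7 luminescence read after 20 min at room temperature. Normalized to DMSO and 100 uM tamoxifen; AC50 from Hill fit of concentration-response.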

[5] = Cellular Toxicity (caspase-3) N2a (AID 665);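 further: compound exposure lasted 16 h at 37 °C before readout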
How it was run: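 Mouse N2a neuroblastoma cells, 1500 per well, treated 16 h at 37 °C in complete medium; caspase-3/7 activity by Caspase-Glo luminescence after 1 h. Normalized to DMSO and 10 uM staurosporine; AC50 from Hill fits.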

[6] = Cellular Toxicity (caspase-3) NIH 3T3 (AID 666);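 further: caspase signal read after 16 h compound exposure; 0% = DMSO basal and 100% = 100 µM tamoxifen stimulation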
How it was run: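 Mouse NIH 3T3 fibroblasts (1000/well) treated 16 h at 37 C; caspase-3/7 activity measured by Caspase-Glo 3/7 luminescence after 20 min. Normalized to DMSO and 100 uM tamoxifen; AC50 from Hill fits.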

[7] = Cellular Toxicity (caspase-3) Renal Proximal Tubule (AID 667); details: Potency: caspase-3 activation;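 further: cells exposed to compound for 16 hours at 37 °C before detection; 0% = DMSO basal and 100% = 10 µM staurosporine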
How it was run: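 Primary rat proximal tubule cells, 1000/well, 5 h plating at 37 °C, then compound 16 h at 37 °C. Caspase-Glo 3/7 reagent, 1 h RT, luminescence. Normalized to DMSO (basal) and 10 uM staurosporine (100%); Hill-fit AC50.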

[8] = biological target: Cytochrome P450 3A4 (Homo sapiens) (UniProt P08684); assay: qHTS Assay for Inhibitors and Substrates of Cytochrome P450 3A4 (AID 884); further: on the % scale 0 is the no-effect control and ±100 the full control effect; nearly all actives have a fitted effect of over 50% in size
Sequence of Cytochrome P450 3A4 (Homo sapiens) (P08684 whole entry, looked up): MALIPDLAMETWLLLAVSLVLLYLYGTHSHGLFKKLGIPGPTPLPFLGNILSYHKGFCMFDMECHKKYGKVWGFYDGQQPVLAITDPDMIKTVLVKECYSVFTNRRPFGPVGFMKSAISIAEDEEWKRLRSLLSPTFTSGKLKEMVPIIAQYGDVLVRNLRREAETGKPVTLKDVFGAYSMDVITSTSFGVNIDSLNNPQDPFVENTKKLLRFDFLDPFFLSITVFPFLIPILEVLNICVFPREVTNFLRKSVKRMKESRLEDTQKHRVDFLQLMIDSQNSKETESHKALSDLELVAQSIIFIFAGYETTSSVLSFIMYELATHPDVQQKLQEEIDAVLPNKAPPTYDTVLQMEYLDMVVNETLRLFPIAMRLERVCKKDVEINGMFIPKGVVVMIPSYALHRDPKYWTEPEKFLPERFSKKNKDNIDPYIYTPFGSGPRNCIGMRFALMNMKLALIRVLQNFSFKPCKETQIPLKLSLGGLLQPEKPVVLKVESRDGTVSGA
How it was run: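 20 nM human CYP3A4 with 25 uM Luciferin-PPXE (at KM) in 200 mM KPO4, preincubated 10 min with compound; NADPH regeneration started a 60 min RT reaction. Luciferin detected by luminescence, normalized to 57 uM ketoconazole as full inhibition.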

[9] = Cell Viability - LYMP2-001 (AID 921);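 further: 0% = DMSO only and full inhibition = tetraoctylammonium bromide control wells; nearly all actives have a fitted effect of over 70% in size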
How it was run: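 Human lymphoblastoid cells (Coriell), 2500 per well, were preincubated 5 hr at 37 C, then exposed to compounds in complete medium for 24 hr at 37 C. Cellular ATP was read by CellTiter-Glo luminescence; AC50 from Hill fits of concentration-response data.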

[10] = MultiTox-Fluor Cytotoxicity Assay - LYMP1-001 - Dead Cells (AID 946);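 further: 0% = DMSO and 100% = tetraoctylammonium bromide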
How it was run: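 AC50 from Hill fit of concentration-response; data normalized to DMSO (basal) and 15 uM tetraoctylammonium bromide (100%). LYMP1-001 lymphoblastoid cells, 2500/well, 16 hr compound at 37 C; dead-cell protease fluorescence, Ex/Em 485/520.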

[11] = MultiTox-Fluor Cytotoxicity Assay - LYMP1-001 - Live Cells (AID 947);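 further: 0% = DMSO only and full inhibition = tetraoctylammonium bromide control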
[12] = Cell Viability - LYMP1-002 - Assay at 16 hr (AID 948);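 further: 0% = DMSO alone and full effect = 92 µM tetraoctylammonium bromide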
How it was run: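 Human lymphoblastoid cells (LYMP1-002), 2500/well, were preincubated 5 hr at 37 C, then exposed to compounds for 16 hr at 37 C in complete medium. Cellular ATP was read by CellTiter-Glo luminescence after 30 min at room temperature; AC50 from Hill fits.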

[13] = MultiTox-Fluor Cytotoxicity Assay - LYMP1-002 - Live Cells (AID 955); further: on the % scale 0 is the no-effect control and ±100 the full control effect
How it was run: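 Human lymphoblastoid LYMP1-002 cells, 2500/well, treated 16 h at 37 C in complete medium. Live-cell protease activity via GF-AFC fluorescence (Ex/Em 405/510) after 60 min reagent incubation; AC50 from Hill fits.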

[14] = MultiTox-Fluor Cytotoxicity Assay - LYMP1-003 - Dead Cells (AID 961);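 further: 0% = DMSO and 100% = tetraoctylammonium bromide; nearly all actives have a fitted effect of over 70% in size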
How it was run: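 Human lymphoblastoid LYMP1-003 cells (2500/well) were treated with compounds for 16 hr at 37 C in complete medium. Dead-cell protease release was read by bis-AAF-R110 fluorescence (Ex/Em 485/520). AC50 came from Hill fits, normalized to DMSO and 15 uM tetraoctylammonium bromide.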

[15] = MultiTox-Fluor Cytotoxicity Assay - LYMP1-003 - Live Cells (AID 962);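 further: 0% = DMSO only and full loss = 92 µM tetraoctylammonium bromide; cytotoxic hits lower the live-cell protease signal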
How it was run: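 LYMP1-003 lymphoblastoid cells, 2500/well in complete medium, treated 16 h at 37 C; live-cell protease cleavage of GF-AFC read by fluorescence (Ex/Em 405/510) after 60 min reagent; AC50 from Hill fits of concentration-response.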

[16] = Cell Viability - LYMP1-003 - Assay at 24 hr (AID 963);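 further: plate controls were DMSO only for no effect and tetraoctylammonium bromide positive control for full effect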
How it was run: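 Human lymphoblastoid LYMP1-003 cells, 2500/well, treated 24 h at 37 C in complete medium. Viability read as intracellular ATP by CellTiter-Glo luminescence after 30 min at room temperature; AC50 from Hill-equation fits of qHTS concentration-response.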

[17] = Cell Viability - LYMP1-003 - Assay at 40 hr (AID 964); further: on the % scale 0 is the no-effect control and ±100 the full control effect; nearly all actives have a fitted effect of over 60% in size
How it was run: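 LYMP1-003 human lymphoblastoid cells, 2500/well, preincubated 5 h at 37 C, then treated with compound for 40 h at 37 C. Intracellular ATP read by CellTiter-Glo luminescence after 30 min at room temperature; AC50 from Hill-equation fits.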

[18] = Cell Viability - LYMP2-003 (AID 965);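 further: cells exposed to compounds for 24 h before reading; 0% = DMSO only and full effect = 92 µM tetraoctylammonium bromide; nearly all actives have a fitted effect of over 50% in size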
How it was run: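 Human lymphoblastoid cells (2500/well) were pre-incubated 5 hr at 37 C, then exposed to compounds over a concentration range for 24 hr at 37 C. Intracellular ATP was read by CellTiter-Glo luminescence; AC50 came from Hill-equation fits.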

[19] = MultiTox-Fluor Cytotoxicity Assay - LYMP1-002 - Dead Cells (AID 960);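 further: 0% = DMSO and 100% = tetraoctylammonium bromide; nearly all actives have a fitted effect of over 60% in size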
How it was run: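 Human lymphoblastoid LYMP1-002 cells, 2500/well, treated 16 h at 37 C; dead-cell protease cleavage of bis-AAF-R110 read by fluorescence (485/520); normalized to DMSO and 15 uM tetraoctylammonium bromide; AC50 from Hill fit.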

Cc1ccc(C#N)cc1
inactive: caspase-3 activation [1] -0.175% | outcome [2] | caspase-3 activation [3] 0.0504% | caspase-3 activation [4] 0.103% | outcome [5] | outcome [6] | Potency [7] | Potency [8] | Potency [9] | outcome [10] | outcome [11] | outcome [12] | outcome [13] | Potency [14] | Potency [15] | Potency [16] | Potency [17] | Potency [18]

CC(O)CC(C)O (stereo not drawn)
inactive: caspase-3 activation [1] 0.0132% | outcome [2] | caspase-3 activation [3] 1.09% | caspase-3 activation [4] -0.296% | outcome [5] | outcome [6] | Potency [7] | Potency [8] | Potency [9] | outcome [10] | outcome [11] | outcome [12] | outcome [13] | Potency [14] | Potency [15] | Potency [16] | Potency [17] | Potency [18]

C=C(C)C(=O)OCC(C)O (stereo not drawn)
inactive: caspase-3 activation [1] 0.397% | outcome [2] | caspase-3 activation [3] 0.102% | caspase-3 activation [4] -1.45% | outcome [5] | outcome [6] | Potency [7] | Potency [8] | Potency [9] | outcome [10] | outcome [11] | outcome [12] | outcome [13] | outcome [19] | Potency [15] | Potency [16] | Potency [17] | Potency [18]

CC(=O)OC(C)C
inactive: caspase-3 activation [1] 0.284% | outcome [2] | caspase-3 activation [3] 0.45% | caspase-3 activation [4] 0.887% | outcome [5] | outcome [6] | Potency [7] | Potency [8] | Potency [9] | outcome [10] | outcome [11] | outcome [12] | outcome [13] | Potency [14] | Potency [15] | Potency [16] | Potency [18]

O=C(O)c1ccccc1[N+](=O)[O-]
inactive: caspase-3 activation [1] 0.745% | outcome [2] | caspase-3 activation [3] 1.85% | caspase-3 activation [4] 2.82% | outcome [5] | outcome [6] | Potency [7] | Potency [8] | Potency [9] | outcome [10] | outcome [11] | outcome [12] | outcome [13] | Potency [14] | Potency [15] | Potency [16] | Potency [17] | Potency [18]

CCCCCCC=O
inactive: caspase-3 activation [1] -0.687% | outcome [2] | caspase-3 activation [3] 1.06% | caspase-3 activation [4] -2.62% | outcome [5] | outcome [6] | Potency [7] | Potency [8] | Potency [9] | outcome [10] | outcome [11] | outcome [12] | outcome [13] | Potency [14] | Potency [15] | Potency [16] | Potency [17] | Potency [18]

c1ccc(Oc2ccccc2)cc1
inactive: caspase-3 activation [1] 0.858% | outcome [2] | caspase-3 activation [3] 0.181% | caspase-3 activation [4] -1.47% | outcome [5] | outcome [6] | Potency [7] | Potency [8] | Potency [9] | outcome [10] | outcome [11] | outcome [12] | outcome [13] | Potency [15] | Potency [16] | Potency [17]

OCCO
inactive: caspase-3 activation [1] -0.444% | outcome [2] | caspase-3 activation [3] -0.0515% | caspase-3 activation [4] 0.819% | outcome [5] | outcome [6] | Potency [7] | Potency [8] | Potency [9] | outcome [10] | outcome [12] | outcome [13] | outcome [19] | Potency [14] | Potency [15] | Potency [16] | Potency [17] | Potency [18]

CC(=O)OC(C)=O
inactive: caspase-3 activation [1] 0.184% | outcome [2] | caspase-3 activation [3] -0.382% | caspase-3 activation [4] -0.384% | outcome [5] | outcome [6] | Potency [7] | Potency [8] | Potency [9] | outcome [10] | outcome [12] | outcome [13] | outcome [19] | Potency [14] | Potency [15] | Potency [16] | Potency [17]
